Bioassay records (PubChem BioAssay)
GPR151 activ – activates the human receptor GPR151; 650,000 tested, 1% active; Q8TDV0; PathHunter beta-arrestin GPR151 cells, luminescence; activation, % at 11.2 µM; AID 1508602; in the data active means activation above about 4.9%;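 further: 0% = median of compound wells and 100% = cells with positive control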
TEAD-YAP inh – TEAD-YAP interaction inhibition; AID 1259422; HEK-TIYL cells, TEAD-Gal4/YAP UAS-luciferase luminescence; inhibition, % at 9.12 µM; 640,000 tested, 1.4% active; in the data active means inhibition above about 32%;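 further: 0% = median of test compound wells and 100% = reference inhibitor wells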
MITF inh – human MITF inhibition, primary screen. inhibition, % at 2.6 µM. 650,000 tested, 0.91% active. AlphaScreen MITF homodimerization, bead proximity signal. AID 1259374; in the data active means inhibition above about 50%;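 further: 0% = vehicle wells with protein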
FBW7 act – human FBW7 E3 ligase activation, primary screen; Q969H0; AlphaScreen FBW7–phospho-cyclin E peptide binding, activator screen; normalized activity (activation), % at 26.1 µM; 650,000 tested, 0.13% active; AID 1259310; in the data active means normalized activity above about 1.9%;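 further: purified mutant Fbw7 with reduced substrate affinity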
Target sequence (Q969H0 whole entry, looked up): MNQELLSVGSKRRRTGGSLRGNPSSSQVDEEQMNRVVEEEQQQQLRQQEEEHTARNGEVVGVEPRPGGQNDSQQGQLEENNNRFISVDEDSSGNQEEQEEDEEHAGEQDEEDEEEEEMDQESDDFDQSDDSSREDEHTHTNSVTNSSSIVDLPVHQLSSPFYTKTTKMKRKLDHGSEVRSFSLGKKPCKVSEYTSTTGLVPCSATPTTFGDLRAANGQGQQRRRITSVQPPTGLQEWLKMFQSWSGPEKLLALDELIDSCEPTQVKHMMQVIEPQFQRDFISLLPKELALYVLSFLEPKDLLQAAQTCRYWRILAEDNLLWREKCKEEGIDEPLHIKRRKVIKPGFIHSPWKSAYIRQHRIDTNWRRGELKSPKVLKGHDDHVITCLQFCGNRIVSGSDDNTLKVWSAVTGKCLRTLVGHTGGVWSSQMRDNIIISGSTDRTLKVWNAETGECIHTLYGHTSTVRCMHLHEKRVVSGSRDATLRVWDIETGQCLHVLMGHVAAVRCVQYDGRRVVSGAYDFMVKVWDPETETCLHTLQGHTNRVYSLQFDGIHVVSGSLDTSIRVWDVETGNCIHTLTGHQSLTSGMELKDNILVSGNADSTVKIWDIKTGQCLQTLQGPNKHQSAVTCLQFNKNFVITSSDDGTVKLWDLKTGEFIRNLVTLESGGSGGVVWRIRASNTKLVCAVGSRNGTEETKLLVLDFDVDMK
MITF confirm – confirmation of human MITF inhibitors. AlphaScreen MITF homodimerization, biotin/His-MITF beads. shares compounds with MITF inh. inhibition, % at 2.6 µM. 4,700 tested, 16% active. AID 1259372;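 active means inhibition above a cutoff derived from the DMSO control wells, cut at about 28% in these data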;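 further: 0% = MITF dimer wells with DMSO only; inhibitors lower the bead chemiluminescence by keeping MITF from dimerizing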
AlphaScreen DR – counter-screen: compounds optically interfering with AlphaScreen; shares compounds with MITF inh; AlphaScreen optical interference counterscreen, cell-free; IC50, µM; 480 tested, 6% active; call rule not given here
AS interf ctr – counter-screen: compounds optically interfering with AlphaScreen | LysRS AlphaScreen counterscreen, signal interference, triplicate | shares compounds with MITF inh | inhibition, % at 2.6 µM | AID 1259376 | 4,700 tested, 7.6% active;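 active means inhibition above a cutoff derived from the DMSO control wells, cut at about 30% in these data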
Starred values were filed as active, the others as inactive; x = not tested or not shown. The list is not random: actives were taken first. Their share in the collection is about 3.5%.

SMILES	GPR151 activ	TEAD-YAP inh	MITF inh	FBW7 act	MITF confirm	AS interf ctr	others
COc1ccc(-c2nnc(SCC(=O)Nc3ccc(Cl)cc3C)o2)cc1	0	21	-22	0	x	x
NC(=O)COc1ccc2c(C(F)(F)F)cc(=O)oc2c1	-1	12	54*	0	-23	15
COc1ccc(/C=C2\SC(=O)NC2=Nc2ccccc2)cc1	1	-31	20	0	x	x
CCOc1cc(C=O)ccc1OCCCCN1CCN(CC)CC1	2	10	71*	0	9	10
COc1ccc(CN2CCN(Cc3ccc4c(c3)OCO4)CC2)cc1	0	-3	64*	0	14	13
Cc1ccccc1-c1ccc(N2CCN(C(=O)C3CCN(S(C)(=O)=O)CC3)CC2)nn1	1	-18	-10	0	x	x
COC(=O)C1=CN(c2ccc(C)c(Cl)c2)C=C(C(=O)OC)C1c1cccs1	0	8	57*	0	-11	-11
COc1ccc(CN2CCN(Cc3ccccc3F)CC2)c(OC)c1	-1	5	81*	0	1	11
Cc1ccccc1CN1CCN(Cc2ccccc2C(F)(F)F)CC1	-1	0	80*	0	-2	13
COCCN1CCCc2ccc(NC(=O)c3ccc(C)cc3)cc21	-2	-54	54*	1	7	2
Cc1ccc2c3c(ccc2n1)NC1=C(C(=O)CCC1)C3c1ccccn1 (configuration not stated)	0	-19	63*	0	-3	5
COc1cc(C(=O)N2CCN(Cc3cccnc3)CC2)cc(OC)c1OC	0	-3	54*	1	2	0
CCc1ccc(CN2CCN(Cc3cc(OC)c(OC)cc3OC)CC2)cc1	-1	5	63*	0	-4	5
COc1ccc(OC)c(/C=C2\N=C(c3ccccc3OC)OC2=O)c1	1	-11	13	0	x	x
CCN(CCN(C)C)C1CCc2c(sc3ncn(Cc4ccccc4OC)c(=O)c23)C1 (configuration not stated)	0	1	-6	0	x	x
c1ccc(C2CCC(NCCc3ccccn3)CC2)cc1 (configuration not stated)	0	-14	59*	1	-20	-9
CC(C)CC(=O)N1CCN(Cc2ccccc2C(F)(F)F)CC1	0	2	58*	0	4	17
CCCOCc1ccc(O)c2ncccc12	0	22	81*	-2	80*	100*
O=C(c1ccco1)N1CCN(Cc2ccc3c(c2)OCO3)CC1	-1	-3	62*	0	3	-4
CCOC(=O)c1ccc(N2C(=O)CC(N(CC)CC)C2=O)cc1 (configuration not stated)	0	-1	1	0	x	x
COc1ccc(-c2[nH]nc3nc(-c4cc(OC)c(O)c(OC)c4)cc(C(=O)O)c23)cc1	1	-4	70*	0	19	27
CCOc1ccccc1N1CCN(CC(O)COCc2ccccc2OC)CC1 (configuration not stated)	1	0	74*	0	-6	-1
Cc1nc2ncnc(N3CCOCC3)c2[nH]1	0	3	12	0	x	x
O=C(/C=C/c1ccco1)NCCCCCCNC(=O)/C=C/c1ccco1	0	-28	55*	0	69*	7	AlphaScreen DR=>6.5
Nc1ncc(-c2ccco2)nc1N1CCC(C(=O)O)CC1	0	7	73*	0	22	12
SMILES	GPR151 activ	TEAD-YAP inh	MITF inh	FBW7 act	MITF confirm	AS interf ctr	others
CCCCCN(C(=O)NC(=O)NS(=O)(=O)c1ccc(C)cc1)S(=O)(=O)c1ccc(C)cc1	0	1	15	0	x	x
COc1ccccc1CN1CCN(Cc2cccc(OC)c2OC)CC1	1	-2	86*	0	5	17
O=c1nc(/C=C/c2ccc(-c3ccccc3[N+](=O)[O-])o2)cc(C(F)(F)F)[nH]1	0	12	15	0	x	x
COc1cccc(CC(=O)Nc2nnc(-c3ccco3)c(-c3ccco3)n2)c1	1	-4	63*	-1	80*	15	AlphaScreen DR=>6.5
O=C(O)c1[nH]c2ccccc2c1CNC1CCCCCC1	0	-4	9	1	x	x
COc1ccc2c3c(cccc13)C(=O)N(C)C2=O	0	-5	67*	0	76*	1	AlphaScreen DR=>6.5
COc1ccc(N2CC(CNC(=O)Cc3ccc(F)cc3)CC2=O)cc1 (configuration not stated)	-1	4	55*	0	-16	-3
O=C(NCc1cccs1)NCC(c1ccsc1)N1CCCCCC1 (configuration not stated)	-1	-6	-1	0	x	x
CN1CCC(N(C)Cc2ccc(Cl)cc2)CC1	1	-11	53*	0	-5	0
COc1cccc(OC)c1C(=O)N1CCN(Cc2ccc(Br)cc2)CC1	0	5	64*	1	4	-2
Cc1ncc(CO)c(/C=N/NC(=S)Nc2ccc(F)cc2)c1O	-2	-2	85*	-1	15	23
CC(=O)c1c(C)[nH]c(C(=O)N2CCN(c3cc(Cl)ccc3C)CC2)c1C	-1	-2	8	0	x	x
COc1ccc(CC(=O)NCc2nnc(SCC(=O)NC3CCCCC3)n2C)cc1	-1	3	-15	0	x	x
O=C(COC(=O)c1cc([N+](=O)[O-])ccc1NCCO)Nc1ccc(Br)cc1	1	25	0	0	x	x
Cc1cnc(Nc2ccc(N3CCOCC3)cc2)nc1NCCN1CCOCC1	1	0	1	0	x	x
Cc1nc2ccccn2c1-c1nnco1	1	-2	-14	0	x	x
Cc1ccc(OCCN2CCN(CC(O)Cn3c4ccccc4c4ccccc43)CC2)cc1 (configuration not stated)	0	6	74*	0	11	7
CCOC(=O)N1CCN(C(=O)c2cnc3ccc(C)cn3c2=O)CC1	-2	1	11	0	x	x
CCc1ccccc1NC(=S)N(CCCN1CCCCCC1)Cc1cccs1	2	8	-4	0	x	x
CCOC(=O)C1CCCN(Cc2ccc(Br)cc2)C1 (configuration not stated)	-1	-12	57*	0	1	14
O=C(NCc1ccc2c(c1)OCO2)c1cc(-c2ccccc2Cl)nc2ccccc12	0	19	7	0	x	x
COc1ccccc1N1CCN(C(=O)COc2ccccc2C)CC1	2	0	-4	0	x	x
COc1ccc(N2CCN(Cc3nc4c(c(=O)n(C)c(=O)n4C)n3CCCO)CC2)cc1	-1	3	6	0	x	x
COc1cccc(CN2C=NS(=O)(=O)c3ccccc32)c1	-1	6	-1	0	x	x
Nc1ccc(OCC[n+]2ccc(CCS(=O)(=O)O)cc2)cc1	1	-8	0	0	x	x
COc1ccc(C2C(C#N)=C(N)OC3=C2C(=O)CC(C)(C)C3)c2ccccc12 (configuration not stated)	0	5	70*	0	8	12
O=C(NCCCNCCCNC(=O)c1ccc(/C=N/O)nc1)c1ccc(/C=N/O)nc1	1	-3	69*	-1	49*	100*
CCOc1ccccc1/C=N\NC(=O)CCn1cnc2ccccc21	1	2	5	0	x	x
C=CCOc1ccccc1CNC1CCN(Cc2ccccc2)CC1	-1	4	53*	0	14	18
